Screening results from PubChem BioAssay.
Most compounds without a hit are left out; they make up all but 7.4% or so of the library.
p53 reactivation: qHTS assay for re-activators of p53 using a Luc reporter; hit rate 0.063% among 320,000; H1299 p53-A138V BP100-luciferase reporter, luminescence, 24 h; AID 504706, 2011; Potency, µM (titrated, usually from 92.2 µM), inactives show at the highest dose activity change, positive = activation, usual class: activators; note: % of control where 0% means no effect; nearly all actives have a fitted effect of over 45% in size
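p53-null H1299 cells stably carrying temperature-sensitive p53-A138V and a BP100-luciferase reporter were pinned with compounds (4-point, 1:5 series) and held 24 hrs at 37 deg C. Luminescence was read 10 min after detection reagent.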
NPC1 promoter act: qHTS Assay for NPC1 Promoter Activators | Huh7 NPC1 promoter luciferase reporter, 24 h | Potency, µM (top dose mostly 9.22 µM), without a hit: top-dose activation, most hits filed as activators | hit rate 2.4% among 320,000; note: % of control where 0% means no effect; nearly all actives have a fitted effect of over 60% in size
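Luminescence from an NPC1 promoter-driven luciferase reporter in stably transfected Huh7 cells was measured after 24 h compound treatment at 37 °C, followed by 10 min ambient incubation with luciferase detection reagent.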
SMN2 splice enh: qHTS Assay for Enhancers of SMN2 Splice Variant Expression; Potency, µM (highest dose often 46.1 µM), without a hit: top-dose activity change, positive = activation, hits mostly activators; HEK293 SMN2-luciferase splicing reporter, luminescence, 30-36 h; AID 1458, 2008; hit rate 2.8% among 210,000; note: % of control where 0% means no effect; nearly all actives have a fitted effect of over 55% in size
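qHTS luciferase splicing reporter: luminescence rises when SMN2 exon 7 is included in transfected HEK293 cells. Compound exposure lasted 30-36 h at 37C, with 4.5 mM final sodium butyrate as control, followed by a ONE-Glo read.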
ELG1 genotox: qHTS screen for small molecules that induce genotoxicity in human embryonic kidney (HEK293T) cells expressing luciferase-tagged ELG1 | HEK293T ELG1-luciferase reporter, luminescence, 16 h | Potency, µM (doses to about 46 µM), without a hit: at the top dose activity change, positive = activation, hits mostly activators | hit rate 1.3% among 330,000 | AID 504466, 2011; note: % of control where 0% means no effect; nearly all actives have a fitted effect of over 60% in size
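HEK293T cells expressing luciferase-tagged ELG1 were treated with compound or DMSO for 16 hr at 37°C. Luciferase activity was then read after 30 min with ONE-Glo at room temperature; rising signal flags genetic stress.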
Rab9 prom act: qHTS Assay for Rab9 Promoter Activators | AID 485297, 2010 | Huh7 Rab9 promoter-luciferase reporter, luminescence, 24 h | Potency, µM (highest dose often 9.22 µM), for the others: at the highest dose activation, negative = inhibition, most hits filed as activators | hit rate 2.8% among 320,000; note: % of control where 0% means no effect; nearly all actives have a fitted effect of over 60% in size
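Using Huh7 cells stably transfected with Rab9 promoter–luciferase, compounds were incubated 24 h at 37 °C, 5% CO2; luciferase luminescence was read 10 min after reagent addition.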
FLuc counter: qHTS profiling assay for firefly luciferase inhibitor/activator using purifed enzyme and Km concentrations of substrates (counterscreen for miR-21 project); purified FLuc, Km substrates, luminescence inhibition; Potency, µM (doses to about 57.5 µM), for the others: at the top dose activity change, negative = inhibition, most hits filed as inhibitors; hit rate 6.9% among 360,000;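 note: plate controls were vehicle for no effect and reference inhibitor for full effect; nearly all actives have a fitted effect of over 55% in size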
Target sequence (P08659 whole entry, looked up): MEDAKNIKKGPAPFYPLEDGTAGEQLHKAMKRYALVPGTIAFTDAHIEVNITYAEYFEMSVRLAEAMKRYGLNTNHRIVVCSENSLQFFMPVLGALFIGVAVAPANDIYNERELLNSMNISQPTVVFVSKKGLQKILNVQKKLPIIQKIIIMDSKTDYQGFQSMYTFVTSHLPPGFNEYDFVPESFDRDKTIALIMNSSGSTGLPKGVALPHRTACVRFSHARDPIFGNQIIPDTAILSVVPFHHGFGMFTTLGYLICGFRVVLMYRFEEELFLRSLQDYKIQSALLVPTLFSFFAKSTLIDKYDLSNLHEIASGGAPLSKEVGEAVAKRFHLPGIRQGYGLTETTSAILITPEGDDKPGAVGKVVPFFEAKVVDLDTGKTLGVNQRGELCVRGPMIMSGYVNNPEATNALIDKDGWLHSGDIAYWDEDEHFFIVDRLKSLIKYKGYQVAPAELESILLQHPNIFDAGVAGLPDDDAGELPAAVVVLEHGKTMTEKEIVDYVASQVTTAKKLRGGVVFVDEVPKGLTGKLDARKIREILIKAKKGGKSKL
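Biochemical qHTS of compounds, final roughly 60 µM downward over six points, against 10 nM purified firefly luciferase using Km concentrations of substrates (10 uM D-luciferin, 10 uM ATP) in Tris acetate pH 7.5 buffer; luminescence output.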
Numbers without * were called inactive; [ ] = another dose, or the depositor's remark. Calls come from the whole dose curve; as a rule, active = well fitted curve in the direction sought with a large enough effect; inconclusive = small, poorly fitted or top-dose-only effect, or another doubt; inactive = no such curve, though single readings can be large; an effect the other way counts as inactive or inconclusive. Potency is the fitted concentration of half-maximal effect.

Results for CCSc1nc2ccccc2n1CC(=O)OC ?
p53 reactivation: -1.5%; NPC1 promoter act: 0.6%; SMN2 splice enh: -8.7%; ELG1 genotox: -0.8%; Rab9 prom act: -3.2%; FLuc counter: -1.2%

Results for c1ccc(Cc2nc(-c3ccccn3)no2)cc1 ?
p53 reactivation: 29.0%; NPC1 promoter act: inconclusive; SMN2 splice enh: 25.1µM*; ELG1 genotox: inconclusive; Rab9 prom act: 2.82µM*; FLuc counter: 23.9µM*

What do the screens show for `N#C/C(=C/c1ccc2c(c1)OCO2)C(=O)Nc1ccc(O)cc1`?
p53 reactivation: -0.1%; NPC1 promoter act: -7.0%; SMN2 splice enh: -9.9%; ELG1 genotox: inconclusive; Rab9 prom act: 21.2%; FLuc counter: inconclusive

Results for CCN(CC)CC(=O)Nc1nc(-c2ccc(Cl)cc2)cs1 ?
p53 reactivation: 11.1%; NPC1 promoter act: 19.2%; SMN2 splice enh: -1.8%; ELG1 genotox: 3.6%; Rab9 prom act: 3.0%; FLuc counter: -18.9%

What do the screens show for `O=C(Nc1sc2c(c1C(=O)O)CCCC2)c1ccc(Cl)cc1`?
NPC1 promoter act: 25.1%; ELG1 genotox: -2.1%; Rab9 prom act: 27.0%; FLuc counter: 19µM*

What do the screens show for `Cc1ccc(S(=O)(=O)N(C)C)cc1NC(=O)COC(=O)c1c(-c2ccccc2)noc1C`?
p53 reactivation: -1.5%; NPC1 promoter act: -2.2%; ELG1 genotox: -7.6%; Rab9 prom act: -0.3%; FLuc counter: 2.5%

How did COc1cccc(NC(=S)NC(=O)/C=C/c2ccco2)c1 do in these assays?
p53 reactivation: inconclusive; NPC1 promoter act: 4.6%; ELG1 genotox: inconclusive; Rab9 prom act: 24.9%; FLuc counter: 16.9µM*

What do the screens show for `Cc1cnn(-c2cc(N/N=C/c3ccccc3)ncn2)c1`?
p53 reactivation: 21.2%; NPC1 promoter act: 15.2%; SMN2 splice enh: -1.2%; ELG1 genotox: 2.2%; Rab9 prom act: 2.2%[1.84 µM]; FLuc counter: inconclusive

What do the screens show for `Cc1ccc(C)c(CN2C(=O)c3ccccc3S(=O)c3ccc(C(=O)NCc4ccccc4)cc32)c1` (centres undefined)?
SMN2 splice enh: 21.9%; FLuc counter: 0.3%

What do the screens show for `O=C(Nc1ccc(Br)cc1)c1ccc(F)c(S(=O)(=O)NC2CCCCCC2)c1`?
FLuc counter: 0.5%

What do the screens show for `COc1ccc(C(=O)CC(=O)c2ccc(OC)cc2)cc1`?
NPC1 promoter act: 18.7%; ELG1 genotox: 6.5%; Rab9 prom act: 15.2%; FLuc counter: 19µM*

Results for c1ccc(OCCSc2nc3ccccc3o2)cc1 ?
p53 reactivation: 15.2%; NPC1 promoter act: 19.0%; SMN2 splice enh: -9.5%; ELG1 genotox: 14.3%; Rab9 prom act: 20.6%; FLuc counter: 21.3µM*

What do the screens show for `Clc1ccc(-c2csc(Nc3ccccc3)[n+]2Cc2ccco2)c(Cl)c1`?
p53 reactivation: 10.7%; NPC1 promoter act: inconclusive; SMN2 splice enh: -47.4%; ELG1 genotox: 10.5%; Rab9 prom act: 2.82µM*; FLuc counter: 12µM*

Results for CN(C)c1ccc(CC(=O)c2nc3ccccc3s2)cc1 ?
p53 reactivation: inconclusive; NPC1 promoter act: inconclusive; SMN2 splice enh: -6.0%; ELG1 genotox: inconclusive; Rab9 prom act: 2.51µM*; FLuc counter: 8.49µM*

What do the screens show for `O=C(Cn1cc(SCc2ccc(F)cc2)c2ccccc21)N1CCCCCC1`?
FLuc counter: -2.1%

Results for Cc1ccc(-n2c(C)cc(/C=N/Nc3ccc([N+](=O)[O-])cn3)c2C)cc1 ?
p53 reactivation: 13.5%; NPC1 promoter act: 2.3%; SMN2 splice enh: -9.1%; ELG1 genotox: 0.9%; Rab9 prom act: 2.9%; FLuc counter: -0.4%

Results for COc1cc(NC(=O)C(NC(=O)C2CCC(C)CC2)C(C)C)cc(OC)c1OC (centres undefined) ?
SMN2 splice enh: 19.4%; FLuc counter: -1.0%

What do the screens show for `O=C(c1ccccc1-c1nc(-c2ccccc2)no1)N1CCCC1`?
p53 reactivation: inconclusive; NPC1 promoter act: -0.6%; SMN2 splice enh: inconclusive; ELG1 genotox: 12.4%; Rab9 prom act: -2.4%; FLuc counter: 26.9µM*

Results for COc1cccc(C(=O)N/N=c2\sc3ccccc3n2C)c1 ?
p53 reactivation: 3.8%; NPC1 promoter act: 1.0%; SMN2 splice enh: 18.5%; ELG1 genotox: 3.4%; Rab9 prom act: -4.0%; FLuc counter: inconclusive

What do the screens show for `COc1ccccc1C(=O)NCC(c1cccnc1)N1CCc2ccccc2C1` (centres undefined)?
FLuc counter: 2.69µM*

Results for CCn1nc(C(=O)Nc2ccc(S(=O)(=O)Nc3ncccn3)cc2)c2ccccc2c1=O ?
p53 reactivation: -0.3%; NPC1 promoter act: 1.3%; SMN2 splice enh: 32.4%; ELG1 genotox: 10.3%; Rab9 prom act: 2.3%; FLuc counter: -7.2%

Results for COc1ccccc1Nc1nc2ccc(C)cc2cc1C#N ?
p53 reactivation: 1.0%; NPC1 promoter act: 19.2%; SMN2 splice enh: 0.9%; ELG1 genotox: 1.3%; Rab9 prom act: 16.2%; FLuc counter: 12µM*

Results for NC(Cc1cnc[nH]1)C(=O)Nc1ccc2ccccc2c1 (centres undefined) ?
SMN2 splice enh: 12.6µM*

Results for COc1ccccc1-n1cc(C(=O)NCC(=O)N2CCN(c3ccccn3)CC2)c2ccccc2c1=O ?
p53 reactivation: 8.5%; NPC1 promoter act: 16.1%; ELG1 genotox: 12.1%; Rab9 prom act: 17.2%; FLuc counter: 3.38µM*

Results for COc1cc(-c2cc(C(=O)Nc3cccc(C(C)=O)c3)c3ccccc3n2)cc(OC)c1OC ?
p53 reactivation: -7.6%; NPC1 promoter act: 3.4%; ELG1 genotox: -13.7%; Rab9 prom act: -2.0%; FLuc counter: -10.9%

What do the screens show for `CCc1ccc(CSc2nc(-c3ccccc3OC)nc3c2Cc2c(CO)cnc(C)c2O3)cc1`?
FLuc counter: -1.8%

Results for NNC(=O)c1ccc(OCc2nc3ccccc3[nH]2)cc1 ?
SMN2 splice enh: -15.3%[9.22 µM]
